Measurements reported in PubChem BioAssay (Tox21).
Inconclusive results are not listed. Activity calls are given as the source filed them. Unless noted, calls follow the shape of the dose curve; as a rule, active = well fitted curve in the direction sought with a large enough effect in the repeat runs; inconclusive = weak or mixed curves; inactive = no such curve, though single readings can be large; an effect the other way counts as inactive or inconclusive. Where a SMILES comes first, the peptide text is derived from it.

Columns and labels:
[1] = qHTS assay to identify small molecule agonists or antagonists of the thyroid stimulating hormone receptor (TSHR) signaling pathway - wild type cell line counter screen (AID 1259384; calls by dose curve)
Procedure, shortened: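 Counter screen in untransfected Hek293: compounds (15-point titration, triplicate) plus phosphodiesterase inhibitor Ro20-1724 added after 18 h plating; 30 min RT. Intracellular cAMP via competitive d2/cryptate immunoassay, 1 h incubation.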

[2] = molecular target: Thyrotropin receptor (Homo sapiens) (UniProt P16473); assay: qHTS assay to identify small molecule antagonists of the thyroid stimulating hormone receptor (TSHR) signaling pathway (AID 1259385; calls by dose curve; also: nearly all actives have a fitted effect of over 20% in size)
Sequence of Thyrotropin receptor (Homo sapiens) (P16473 whole entry, looked up): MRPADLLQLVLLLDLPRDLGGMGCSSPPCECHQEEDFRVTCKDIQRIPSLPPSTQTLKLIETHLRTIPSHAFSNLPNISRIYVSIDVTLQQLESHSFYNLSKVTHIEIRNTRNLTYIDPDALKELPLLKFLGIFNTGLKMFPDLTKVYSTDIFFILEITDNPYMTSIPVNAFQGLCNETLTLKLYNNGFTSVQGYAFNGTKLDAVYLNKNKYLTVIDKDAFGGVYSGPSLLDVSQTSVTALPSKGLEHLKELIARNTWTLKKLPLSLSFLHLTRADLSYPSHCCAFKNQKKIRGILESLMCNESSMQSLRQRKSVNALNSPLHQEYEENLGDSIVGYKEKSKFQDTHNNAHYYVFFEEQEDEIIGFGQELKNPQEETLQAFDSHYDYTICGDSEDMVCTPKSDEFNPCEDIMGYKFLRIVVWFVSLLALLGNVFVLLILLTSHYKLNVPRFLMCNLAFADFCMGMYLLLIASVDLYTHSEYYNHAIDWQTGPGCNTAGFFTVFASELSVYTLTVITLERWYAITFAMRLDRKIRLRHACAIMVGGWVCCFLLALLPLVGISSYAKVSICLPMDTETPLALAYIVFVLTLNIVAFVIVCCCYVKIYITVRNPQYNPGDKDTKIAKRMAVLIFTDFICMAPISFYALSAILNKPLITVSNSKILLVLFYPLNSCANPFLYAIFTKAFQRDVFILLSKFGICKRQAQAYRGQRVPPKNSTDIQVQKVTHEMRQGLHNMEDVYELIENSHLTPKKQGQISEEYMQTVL
Procedure, shortened: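 Antagonist mode: compound-treated TSHR-expressing HEK293 cells were stimulated with 1.5 ng/mL TSH (final) in presence of Ro20-1724 for 30 min at RT. HTRF cAMP detection after 1 h; each compound tested at 15 concentrations, triplicate.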

[3] = qHTS assay to identify small molecule agonists of the estrogen receptor alpha (ER-alpha) signaling pathway in the presence of an antagonist - cell viability counter screen (AID 1259386);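 also: series mostly up to about 92 µM; cells exposed to compounds for 22 h at 37 °C before the viability read; nearly all actives have a fitted effect of over 30% in size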
Procedure, shortened: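 Fluorescent CellTiter-Fluor viability signal from VM7Luc4E2 cells, with the reagent added during the final hour of a 22hr compound exposure at 37C in the presence of 10.0nM ICI-182,780.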

[4] = molecular target: Progesterone receptor (Homo sapiens) (UniProt P06401); assay: qHTS assay to identify small molecule antagonists of the progesterone receptor (PR) signaling pathway (AID 1346795; active = well fitted inhibition curve with a large enough effect in the signal ratio in the repeat runs, not every such curve was filed as active; the % refers to the signal ratio)
Sequence of Progesterone receptor (Homo sapiens) (P06401 whole entry, looked up): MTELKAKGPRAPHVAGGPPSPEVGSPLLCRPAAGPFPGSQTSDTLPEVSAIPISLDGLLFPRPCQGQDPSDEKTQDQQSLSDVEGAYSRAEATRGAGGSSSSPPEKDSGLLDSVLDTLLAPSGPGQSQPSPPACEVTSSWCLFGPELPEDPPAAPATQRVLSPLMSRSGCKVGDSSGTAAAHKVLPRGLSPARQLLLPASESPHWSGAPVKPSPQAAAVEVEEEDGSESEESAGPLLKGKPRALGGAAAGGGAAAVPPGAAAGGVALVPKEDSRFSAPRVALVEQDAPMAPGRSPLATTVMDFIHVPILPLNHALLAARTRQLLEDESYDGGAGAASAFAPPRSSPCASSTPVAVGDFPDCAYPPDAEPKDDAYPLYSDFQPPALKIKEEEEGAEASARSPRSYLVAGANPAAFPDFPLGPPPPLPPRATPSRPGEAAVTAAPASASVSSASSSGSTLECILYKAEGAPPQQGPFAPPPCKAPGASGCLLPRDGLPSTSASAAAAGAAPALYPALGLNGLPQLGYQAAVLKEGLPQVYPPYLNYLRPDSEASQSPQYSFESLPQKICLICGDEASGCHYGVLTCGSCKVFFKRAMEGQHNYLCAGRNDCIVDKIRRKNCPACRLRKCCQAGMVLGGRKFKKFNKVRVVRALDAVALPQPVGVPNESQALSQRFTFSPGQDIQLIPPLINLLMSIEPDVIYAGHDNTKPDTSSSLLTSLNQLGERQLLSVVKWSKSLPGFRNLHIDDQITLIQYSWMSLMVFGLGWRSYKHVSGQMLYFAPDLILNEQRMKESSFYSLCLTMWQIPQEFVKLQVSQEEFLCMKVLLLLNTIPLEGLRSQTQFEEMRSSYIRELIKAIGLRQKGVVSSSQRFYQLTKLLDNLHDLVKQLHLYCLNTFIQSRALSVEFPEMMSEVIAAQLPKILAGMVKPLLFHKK
Procedure, shortened: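 Antagonist mode: compounds tested against 1 nM (final) promegestone stimulation in HEK293T cells expressing PR-UAS-bla reporter, 16 hr at 37C, 5% CO2; beta-lactamase activity detected via B/G FRET substrate after 2 hr at room temperature.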

[5] = qHTS assay to identify small molecule antagonists of the progesterone receptor (PR) signaling pathway - cell viability counter screen (AID 1346798); also: series mostly up to about 92 µM; nearly all actives have a fitted effect of over 50% in size
Procedure, shortened: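 Counter screen for cytotoxicity: viability of PR-UAS-bla HEK293T cells was measured with CellTiter-Glo luminescence following 16 hr compound exposure in the presence of R5020.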

[6] = qHTS assay to identify small molecule agonists of the progesterone receptor (PR) signaling pathway - cell viability counter screen (AID 1346799; calls by dose curve; also: nearly all actives have a fitted effect of over 45% in size)
Procedure, shortened: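 Cells (PR-UAS-bla HEK293T) are plated at 3,000/well in 2% charcoal-stripped FBS medium, rested 6 hr, dosed and incubated 16 hr at 37C. CellTiter-Glo is then added and luminescence measured after 30 min at room temperature.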

[7] = qHTS assay to identify small molecule antagonists of the TGF-beta/Smad signaling pathway - cell viability counter screen (AID 1346824); also: nearly all actives have a fitted effect of over 50% in size
Procedure, shortened: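 Cytotoxicity counter-screen run in the same wells as the beta-lactamase Smad reporter read: CellTiter-Glo luminescence after 30 min at room temperature. HEK 293T SBE-bla cells had 5 hr compound exposure at 37 C with TGF-beta1 (0.25 ng/mL stock).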

[8] = qHTS assay to identify small molecule agonists of the TGF-beta/Smad signaling pathway - cell viability counter screen (AID 1346829); also: top concentration of the series differs between compounds; nearly all actives have a fitted effect of over 45% in size
Procedure, shortened: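 Luminescence from CellTiter-Glo, read after a 30 min room-temperature incubation, gives cell viability of SBE-bla HEK 293T cells treated 5 hr with compounds at 37 C.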

[9] = molecular target: Progesterone receptor (Homo sapiens) (UniProt P06401); assay: qHTS assay to identify small molecule agonists of the progesterone receptor (PR) signaling pathway (AID 1346784; calls by dose curve; also: nearly all actives have a fitted effect of over 30% in size)
Procedure, shortened: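 Cells (PR-UAS-bla HEK 293T, GripTite) were plated in assay medium containing 2% charcoal-stripped FBS and incubated 6 hr. Test compounds in DMSO were added for 16 hr at 37C. FRET substrate was then loaded for 2 hr at room temperature before fluorescence reading.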

[10] = molecular target: Estrogen receptor (Homo sapiens) (UniProt P03372); assay: qHTS assay to identify small molecule agonists of the estrogen receptor alpha (ER-alpha) signaling pathway in the presence of an antagonist (AID 1259383; calls by dose curve; also: top concentration of the series differs between compounds; nearly all actives have a fitted effect of over 15% in size)
Sequence of Estrogen receptor (Homo sapiens) (P03372 whole entry, looked up): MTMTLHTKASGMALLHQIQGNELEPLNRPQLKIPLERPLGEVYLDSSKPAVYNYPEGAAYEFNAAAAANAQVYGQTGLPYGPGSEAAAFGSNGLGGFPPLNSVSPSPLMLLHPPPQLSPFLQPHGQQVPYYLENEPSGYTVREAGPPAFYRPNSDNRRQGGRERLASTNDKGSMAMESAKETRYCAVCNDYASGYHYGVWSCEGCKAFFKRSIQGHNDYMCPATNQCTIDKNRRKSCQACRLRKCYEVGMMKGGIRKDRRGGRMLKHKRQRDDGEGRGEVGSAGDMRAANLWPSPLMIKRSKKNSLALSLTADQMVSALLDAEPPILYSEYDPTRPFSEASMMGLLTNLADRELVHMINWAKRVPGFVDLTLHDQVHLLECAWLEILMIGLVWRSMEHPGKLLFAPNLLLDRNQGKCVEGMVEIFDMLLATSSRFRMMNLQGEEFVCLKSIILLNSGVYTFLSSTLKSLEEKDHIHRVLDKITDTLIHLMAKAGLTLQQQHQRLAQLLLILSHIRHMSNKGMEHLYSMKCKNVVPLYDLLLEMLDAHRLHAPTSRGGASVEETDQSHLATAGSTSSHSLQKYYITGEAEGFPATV
Procedure, shortened: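 In VM7Luc4E2 cells, 4,000 per well, compounds at 15 concentrations were co-incubated 22hr at 37C with 10.0nM final ICI-182,780. Luminescence from the stably transfected 4×ERE-luciferase reporter was recorded 30min after ONE-Glo addition.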
% is scaled to controls: 0 for no effect and ±100 for the full control effect.

CC(C)NCC(O)c1ccc2ccccc2c1 (stereo not drawn)
inactive: outcome [1] | outcome [2] | outcome [3] | Potency [4] | outcome [5] | outcome [6] | outcome [7] | outcome [8]

N[C@@H](Cc1ccc(O)cc1)C(=O)O
inactive: cAMP activity change [1] 6.84% [at 8.39 µM] | activity change, negative = inhibition [2] 3.38% [at 8.39 µM] | activity change, negative = cytotoxicity [3] 1.69% [at 8.39 µM] | activation [9] -2.73% [at 8.39 µM] | activity change, negative = inhibition [4] 7.58% [at 8.39 µM] | activity change, negative = cytotoxicity [5] -4.23% [at 8.39 µM] | activity change, negative = cytotoxicity [6] -21.8% [at 8.39 µM] | viability change, negative = cytotoxic [7] -8.39% [at 6.97 µM] | activity change, negative = cytotoxicity [8] 9.15% [at 6.97 µM]

OCC(O)CN1CCN(c2ccccc2)CC1 (stereo not drawn)
inactive: outcome [1] | outcome [2] | outcome [3] | Potency [9] | Potency [4] | outcome [5] | outcome [6] | outcome [7] | outcome [8]

CC(C)CCOC(=O)c1ccccc1
inactive: outcome [1] | outcome [2] | outcome [3] | Potency [9] | Potency [4] | outcome [5] | outcome [6] | outcome [7] | outcome [8]

O=C(Cl)c1ccccc1[N+](=O)[O-]
inactive: outcome [1] | outcome [2] | outcome [3] | Potency [9] | Potency [4] | outcome [5] | outcome [6] | outcome [7] | outcome [8]

CC(C)NC(=O)c1ccc(C=O)cc1
inactive: outcome [1] | outcome [2] | outcome [3] | Potency [4] | outcome [5] | outcome [6] | outcome [7] | outcome [8]

CC(O)COC(C)(C)C (stereo not drawn)
inactive: outcome [1] | outcome [2] | outcome [3] | Potency [9] | Potency [4] | outcome [5] | outcome [6] | outcome [7] | outcome [8]

N#Cc1cscn1
inactive: outcome [1] | outcome [2] | outcome [3] | Potency [9] | Potency [4] | outcome [5] | outcome [6] | outcome [7] | outcome [8]

O=C(O)CONC(=O)c1ccccc1
inactive: outcome [1] | outcome [2] | Potency [9] | Potency [4] | outcome [5] | outcome [6] | outcome [7] | outcome [8]

CC(=O)O[C@H]1C[C@@H]2CC[C@@]1(C)C2(C)C
inactive: outcome [1] | outcome [2] | outcome [3] | Potency [9] | Potency [4] | outcome [5] | outcome [6] | outcome [7] | outcome [8]

CCCCCCCCCCCCCCC(=O)NC(CO)CCCCCCCCCCCCCC (stereo not drawn)
inactive: Potency [10] | Potency [9] | Potency [4] | outcome [5] | outcome [6] | outcome [7] | outcome [8]

CCCCCCCCCOC(=O)CCCCC(=O)OCCCCCCC
inactive: outcome [1] | outcome [2] | outcome [3] | Potency [9] | Potency [4] | outcome [5] | outcome [6] | outcome [7] | outcome [8]

CC(=O)CC(=O)Nc1ccc(C)cc1C
inactive: outcome [1] | outcome [2] | outcome [3] | Potency [9] | outcome [5] | outcome [6] | outcome [7] | outcome [8]

Cc1ccc(C(C)NC(=O)[C@@H](NC(=O)OC(C)C)C(C)C)cc1 (stereo partly drawn)
inactive: outcome [1] | outcome [2] | outcome [3] | Potency [9] | Potency [4] | outcome [5] | outcome [6] | outcome [7] | outcome [8]

Cc1ccc(C)c([N+](=O)[O-])c1
inactive: outcome [1] | outcome [2] | outcome [3] | outcome [5] | outcome [6] | outcome [7] | outcome [8]

CCCCSCCCC
inactive: outcome [2] | outcome [3] | Potency [9] | outcome [5] | outcome [6] | outcome [7] | outcome [8]

ONc1ccccc1
inactive: outcome [1] | outcome [2] | outcome [5] | outcome [6] | outcome [7] | outcome [8]

CC(=O)O[C@@H]1CC2CCC1(C)C2(C)C (stereo partly drawn)
inactive: outcome [2] | outcome [3] | Potency [9] | Potency [4] | outcome [5] | outcome [6] | outcome [7] | outcome [8]

CC(=O)N[C@@H](CO)C(=O)N[C@@H](CC(=O)O)C(=O)N[C@@H](CCCCN)C(=O)N1CCC[C@H]1C(=O)O (Ac-SDKP-OH)
inactive: outcome [3] | Potency [9] | Potency [4] | outcome [5] | outcome [6] | outcome [7] | outcome [8]

CCCCCC/C=C/C(=O)OC
inactive: outcome [2] | outcome [3] | Potency [9] | Potency [4] | outcome [5] | outcome [6] | outcome [7] | outcome [8]

CC(Oc1cc(Cl)ccc1Cl)C(=O)O (stereo not drawn)
inactive: outcome [3] | Potency [9] | Potency [4] | outcome [5] | outcome [6] | outcome [7] | outcome [8]

CO[Si](CCCn1c(=O)n(CCC[Si](OC)(OC)OC)c(=O)n(CCC[Si](OC)(OC)OC)c1=O)(OC)OC
inactive: outcome [1] | outcome [2] | Potency [9] | Potency [4] | outcome [5] | outcome [6] | outcome [7] | outcome [8]

c1ccc2c(CC3=NCCN3)cccc2c1
inactive: outcome [1] | outcome [3] | Potency [4] | outcome [5] | outcome [6] | outcome [7] | outcome [8]

OC[C@@H](O)C(O)[C@@H](O)CO (stereo partly drawn)
inactive: outcome [2] | outcome [3] | Potency [9] | Potency [4] | outcome [5] | outcome [6] | outcome [7] | outcome [8]
